Test results taken from PMC12820563, “FoxP3 forms a head-to-head dimer in vivo and stabilizes its multimerization on adjacent microsatellites”.
In all, about 16,000 sequences were measured (“rpm ratio (pull-down/input)”: median about 0.94, highest 2% from about 1.7 on). What follows is part of a selection rich in the highest values, with near analogues and random picks from the rest.

What follows are sequences tested against T1, MBP-FoxP1dN (Mus musculus, UniProt P58462 326-579) (assay: PD-seq (MBP pull-down with sequencing); 20 mM Tris-HCl pH 7.5, 100 mM NaCl, 1.5 mM MgCl2, 0.4 uM protein, 0.1 uM dsDNA library, 30 min, room temperature, amylose pull-down; high values mean tight binding). Conditions: protein: recombinant; tags: His6-MBP; chain copies: 2; dsDNA, one strand shown.
T1 sequence: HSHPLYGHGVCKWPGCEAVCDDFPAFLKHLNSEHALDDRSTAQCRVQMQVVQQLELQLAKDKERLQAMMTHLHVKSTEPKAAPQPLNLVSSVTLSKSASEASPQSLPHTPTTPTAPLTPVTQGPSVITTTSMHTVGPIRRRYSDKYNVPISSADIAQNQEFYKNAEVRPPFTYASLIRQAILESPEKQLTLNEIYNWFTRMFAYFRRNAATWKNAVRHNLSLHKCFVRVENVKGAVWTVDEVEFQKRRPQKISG
How it was run: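 Mouse FoxP3 or FoxP1 fragment lacking the N-terminus, His6-MBP-tagged and expressed in E. coli, was incubated at 0.4 µM with 0.1 µM Klenow-filled degenerate double-stranded DNA library for 30 min at room temperature in Tris pH 7.5 buffer with NaCl and MgCl2. Complexes captured on amylose resin were washed three times and their DNA sequenced on Illumina. Binding is reads-per-million enrichment of pull-down over input, replicates pooled.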

How did the binding signal turn out when “GATGATTGTTCTCCCAGCTGATGAATTCCTGATTTCGAGTAAACAAATTTTCCTAATCTTTCTGTTCAAGCGCCATCTAC” was run?
Its binding signal is 1.02 RPM ratio (pull-down/input).

How did the binding signal turn out when “GATGATTGTTCTCCCAGCTGATGAATTTGGTATTTCGAGTAAACAAATTTTCCTAATCTTTCTGTTCAAGCGCCATCTAC” was run?
The binding signal was 1.07 RPM ratio (pull-down/input).

“GATGATTGTTCTCCCAGCTGATGAATTTCACCATTCGAGTAAACAAATTTTCCTAATCTTTCTGTTCAAGCGCCATCTAC” was tested. Which binding signal did it give?
Its binding signal is 0.883 RPM ratio (pull-down/input).

Which binding signal does the source give for “GATGATTGTTCTCCCAGCTGATGAATTGAGTGGCTCGAGTAAACAAATTTTCCTAATCTTTCTGTTCAAGCGCCATCTAC” here?
The binding signal was 0.823 RPM ratio (pull-down/input).

“GATGATTGTTCTCCCAGCTGATGAATTAAATTAATCGAGTAAACAAATTTTCCTAATCTTTCTGTTCAAGCGCCATCTAC” was tested. Which binding signal did it give?
The binding signal was 1.01 RPM ratio (pull-down/input).

How did the binding signal turn out when “GATGATTGTTCTCCCAGCTGATGAATTTACCTACTCGAGTAAACAAATTTTCCTAATCTTTCTGTTCAAGCGCCATCTAC” was run?
Its binding signal is 1.24 RPM ratio (pull-down/input).

“GATGATTGTTCTCCCAGCTGATGAATTGCTTTTATCGAGTAAACAAATTTTCCTAATCTTTCTGTTCAAGCGCCATCTAC” was tested. Which binding signal did it give?
The binding signal was 1.26 RPM ratio (pull-down/input).

With “GATGATTGTTCTCCCAGCTGATGAATTTTGATTGTCGAGTAAACAAATTTTCCTAATCTTTCTGTTCAAGCGCCATCTAC” as the sequence, how does the binding signal read?
Its binding signal is 1.67 RPM ratio (pull-down/input).

Which binding signal does the source give for “GATGATTGTTCTCCCAGCTGATGAATTTGCATTTTCGAGTAAACAAATTTTCCTAATCTTTCTGTTCAAGCGCCATCTAC” here?
Its binding signal is 1.61 RPM ratio (pull-down/input).

For “GATGATTGTTCTCCCAGCTGATGAATTAATTATATCGAGTAAACAAATTTTCCTAATCTTTCTGTTCAAGCGCCATCTAC”, which binding signal is on record?
The binding signal was 1.11 RPM ratio (pull-down/input).

“GATGATTGTTCTCCCAGCTGATGAATTTTTGTTATCGAGTAAACAAATTTTCCTAATCTTTCTGTTCAAGCGCCATCTAC” was tested. Which binding signal did it give?
The binding signal was 2.35 RPM ratio (pull-down/input).

With “GATGATTGTTCTCCCAGCTGATGAATTACTATTATCGAGTAAACAAATTTTCCTAATCTTTCTGTTCAAGCGCCATCTAC” as the sequence, how does the binding signal read?
The binding signal was 1.87 RPM ratio (pull-down/input).

For “GATGATTGTTCTCCCAGCTGATGAATTCTCATATTCGAGTAAACAAATTTTCCTAATCTTTCTGTTCAAGCGCCATCTAC”, which binding signal is on record?
The binding signal was 0.94 RPM ratio (pull-down/input).

With “GATGATTGTTCTCCCAGCTGATGAATTGTGAAAGTCGAGTAAACAAATTTTCCTAATCTTTCTGTTCAAGCGCCATCTAC” as the sequence, how does the binding signal read?
Its binding signal is 1.01 RPM ratio (pull-down/input).

How did the binding signal turn out when “GATGATTGTTCTCCCAGCTGATGAATTTGTATATTCGAGTAAACAAATTTTCCTAATCTTTCTGTTCAAGCGCCATCTAC” was run?
The binding signal was 1.71 RPM ratio (pull-down/input).

With “GATGATTGTTCTCCCAGCTGATGAATTACATGGTTCGAGTAAACAAATTTTCCTAATCTTTCTGTTCAAGCGCCATCTAC” as the sequence, how does the binding signal read?
The binding signal was 1.12 RPM ratio (pull-down/input).

How did the binding signal turn out when “GATGATTGTTCTCCCAGCTGATGAATTGTGTATATCGAGTAAACAAATTTTCCTAATCTTTCTGTTCAAGCGCCATCTAC” was run?
The binding signal was 1.9 RPM ratio (pull-down/input).

“GATGATTGTTCTCCCAGCTGATGAATTTCTAGCATCGAGTAAACAAATTTTCCTAATCTTTCTGTTCAAGCGCCATCTAC” was tested. Which binding signal did it give?
Its binding signal is 1.06 RPM ratio (pull-down/input).

How did the binding signal turn out when “GATGATTGTTCTCCCAGCTGATGAATTTGATTGGTCGAGTAAACAAATTTTCCTAATCTTTCTGTTCAAGCGCCATCTAC” was run?
The binding signal was 0.963 RPM ratio (pull-down/input).

For “GATGATTGTTCTCCCAGCTGATGAATTTCGGCTGTCGAGTAAACAAATTTTCCTAATCTTTCTGTTCAAGCGCCATCTAC”, which binding signal is on record?
Its binding signal is 0.82 RPM ratio (pull-down/input).

Which binding signal does the source give for “GATGATTGTTCTCCCAGCTGATGAATTGCCCCCATCGAGTAAACAAATTTTCCTAATCTTTCTGTTCAAGCGCCATCTAC” here?
The binding signal was 0.972 RPM ratio (pull-down/input).

With “GATGATTGTTCTCCCAGCTGATGAATTACGATCGTCGAGTAAACAAATTTTCCTAATCTTTCTGTTCAAGCGCCATCTAC” as the sequence, how does the binding signal read?
Its binding signal is 0.952 RPM ratio (pull-down/input).

How did the binding signal turn out when “GATGATTGTTCTCCCAGCTGATGAATTTTGGTTATCGAGTAAACAAATTTTCCTAATCTTTCTGTTCAAGCGCCATCTAC” was run?
The binding signal was 1.17 RPM ratio (pull-down/input).

With “GATGATTGTTCTCCCAGCTGATGAATTAACGCGGTCGAGTAAACAAATTTTCCTAATCTTTCTGTTCAAGCGCCATCTAC” as the sequence, how does the binding signal read?
Its binding signal is 0.904 RPM ratio (pull-down/input).

How did the binding signal turn out when “GATGATTGTTCTCCCAGCTGATGAATTGTCGTCGTCGAGTAAACAAATTTTCCTAATCTTTCTGTTCAAGCGCCATCTAC” was run?
The binding signal was 1.05 RPM ratio (pull-down/input).

“GATGATTGTTCTCCCAGCTGATGAATTGCCGTGCTCGAGTAAACAAATTTTCCTAATCTTTCTGTTCAAGCGCCATCTAC” was tested. Which binding signal did it give?
Its binding signal is 0.904 RPM ratio (pull-down/input).

For “GATGATTGTTCTCCCAGCTGATGAATTGACGCTTTCGAGTAAACAAATTTTCCTAATCTTTCTGTTCAAGCGCCATCTAC”, which binding signal is on record?
Its binding signal is 1.33 RPM ratio (pull-down/input).

For “GATGATTGTTCTCCCAGCTGATGAATTAATTGAGTCGAGTAAACAAATTTTCCTAATCTTTCTGTTCAAGCGCCATCTAC”, which binding signal is on record?
Its binding signal is 0.932 RPM ratio (pull-down/input).

For “GATGATTGTTCTCCCAGCTGATGAATTATTGGTATCGAGTAAACAAATTTTCCTAATCTTTCTGTTCAAGCGCCATCTAC”, which binding signal is on record?
Its binding signal is 1.55 RPM ratio (pull-down/input).

“GATGATTGTTCTCCCAGCTGATGAATTTATTGATTCGAGTAAACAAATTTTCCTAATCTTTCTGTTCAAGCGCCATCTAC” was tested. Which binding signal did it give?
Its binding signal is 1.86 RPM ratio (pull-down/input).

For “GATGATTGTTCTCCCAGCTGATGAATTCGTCTCTTCGAGTAAACAAATTTTCCTAATCTTTCTGTTCAAGCGCCATCTAC”, which binding signal is on record?
The binding signal was 0.871 RPM ratio (pull-down/input).

With “GATGATTGTTCTCCCAGCTGATGAATTTATCGTATCGAGTAAACAAATTTTCCTAATCTTTCTGTTCAAGCGCCATCTAC” as the sequence, how does the binding signal read?
Its binding signal is 1.22 RPM ratio (pull-down/input).

For “GATGATTGTTCTCCCAGCTGATGAATTACTACTGTCGAGTAAACAAATTTTCCTAATCTTTCTGTTCAAGCGCCATCTAC”, which binding signal is on record?
Its binding signal is 1.23 RPM ratio (pull-down/input).
